According to PubChem BioAssay (NCATS):
Inconclusive results are not listed. Entries that show only a call come without a potency. The source made the active and inactive calls. Calls come from the whole dose curve; as a rule, active = well fitted inhibition curve with a large enough effect; inconclusive = small, poorly fitted or top-dose-only effect; inactive = flat fitted curve, though single readings scatter.

Each compound was assayed on MKL-1 (assay: qHTS assay to identify novel small-molecules to repurpose for Merkel cell carcinoma treatment (AID 1296009; note: nearly all actives have a fitted effect of over 60% in size)). Conditions: MCC and control cell lines, CellTiter-Glo viability, 72 h; series mostly up to 46 µM.
Outline: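 Luminescence from CellTiter-Glo, read 10 min after addition at room temperature, reported viability following a 72 hr, 37 degree celsius treatment with NPC or MIPE compounds in titration; values normalized to plate controls.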
Potency is the fitted concentration of half-maximal effect.

| SMILES | Potency |
| --- | --- |
| Cc1ccc([N+](=O)[O-])[c]2c1[O][Hg]2 | 133 nM (active) |
| O=C(N[C@@H]1N=C(c2ccccc2F)c2cccc3c2N(CC3)C1=O)c1cc2ccccc2[nH]1 | inactive |
| CC1Sc2c(C(=O)O)c(=O)c3cc(F)c(N4CCNCC4)cc3n21 (centres undefined) | inactive |
| OC(O)C(Cl)(Cl)Cl | inactive |
| CCCOC(=O)Cc1ccc(OCC(=O)N(CC)CC)c(OC)c1 | inactive |
| COP(=O)(OC)C(O)C(Cl)(Cl)Cl (centres undefined) | inactive |
| COCC(=O)N(c1c(C)cccc1C)C(C)C(=O)OC (centres undefined) | inactive |
| C[C@@H]1CN(C2CCC(C#N)(c3ccc(F)cc3)CC2)CC[C@]1(C(=O)O)c1ccccc1 (some centres undefined) | inactive |
| O=C(O)c1nn(Cc2ccc(Cl)cc2Cl)c2ccccc12 | inactive |
| Cc1ccc(N=CN(C)C=Nc2ccc(C)cc2C)c(C)c1 | inactive |
| COC(=O)C1=CCCN(C)C1 | inactive |
| O=C(CCCN1CCC(n2c(=O)[nH]c3ccccc32)CC1)c1ccc(F)cc1 | inactive |
| O=C1CN2CCOC2(c2ccccc2Cl)c2cc(Cl)ccc2N1 (centres undefined) | inactive |
| C[C@H]1CNCCc2ccc(Cl)cc21 | inactive |
| COc1cc(N)c(Cl)cc1C(=O)NC1CN2CCC1CC2 (centres undefined) | inactive |
| O=C(O)Cc1ccccc1 | inactive |
| C1CN2CCC1CC2 | inactive |
| CN1C(=O)CN=C(c2ccccc2)c2cc([N+](=O)[O-])ccc21 | inactive |
| O=C(CBr)Nc1ccc(Cl)cc1C(=O)c1ccccc1F | inactive |
| CCOC(=O)NC(O)C(Cl)(Cl)Cl (centres undefined) | inactive |

| SMILES | Potency |
| --- | --- |
| CC(C)C(Br)C(=O)NC(N)=O (centres undefined) | inactive |
| COP(=O)(OC)OC=C(Cl)Cl | inactive |
| COc1cc(C[C@@H](C)N)c(OC)cc1Br | inactive |
| ClCCCN1CCN(c2cccc(Cl)c2)CC1 | inactive |
| CC(CC(C(N)=O)(c1ccccc1)c1ccccc1)N(C)C (centres undefined) | inactive |
| Cc1nc2ccccc2c(=O)n1-c1ccccc1Cl | inactive |
| CCS(=O)(=O)C(C)(C)S(=O)(=O)CC | inactive |
| O=c1[nH]c2cc(Cl)ccc2n1C1CCNCC1 | inactive |
| C[N+]1(CCC(C(N)=O)(c2ccccc2)c2ccccc2)CCCCC1 | inactive |
| COP(=S)(OC)Oc1ccc(Sc2ccc(OP(=S)(OC)OC)cc2)cc1 | inactive |
| NC(=O)OCCCc1ccccc1 | inactive |
| CCOP(=S)(OCC)O/N=C(\C#N)c1ccccc1 | inactive |
| CCN1CCCC1CNC(=O)C(O)(c1ccccc1)c1ccccc1 (centres undefined) | inactive |
| CCC1(CC)C(=O)NC(=O)NC1=O | inactive |
| CC(C)(O)C(Cl)(Cl)Cl | inactive |
| c1ccc2nc(N3CCNCC3)ccc2c1 | inactive |
| CCOC(=O)C(c1c(O)c2ccccc2oc1=O)c1c(O)c2ccccc2oc1=O | inactive |
| CC(C)(C)OC(=O)c1ncn2c1[C@@H]1CCCN1C(=O)c1c(Br)cccc1-2 | inactive |
| CC(C(O)c1ccccc1)N(C)C/C=C/c1ccccc1 (centres undefined) | inactive |
